Assay outcomes: PubChem, several laboratories
SMARCA2 activ = activators of SMARCA2 function; MG213 cells, MMTV-luciferase reporter, dexamethasone, overnight; activation, % at 9.1 µM; 370,000 compounds, 1% hits; in the data active = activation above about 7.8%;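 note: 0% = vehicle wells and 100% = reference activator wells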
COUP-TFII inh = blocks human COUP-TFII nuclear receptor | P24468 | HEK293T NGFI-A luciferase reporter, luminescence | inhibition, % at 8.6 µM | 370,000 compounds, 0.7% hits;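 active = inhibition above a per-plate cutoff, mean inhibition of test wells between control levels plus 3 SD, cut at about 38% in these data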;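 note: cells cotransfected with COUP-TFII expression vector driving the NGFI-A reporter; 0% = median of COUP-TF2 test wells and 100% = reporter-only cells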
Target sequence (P24468 whole entry, looked up): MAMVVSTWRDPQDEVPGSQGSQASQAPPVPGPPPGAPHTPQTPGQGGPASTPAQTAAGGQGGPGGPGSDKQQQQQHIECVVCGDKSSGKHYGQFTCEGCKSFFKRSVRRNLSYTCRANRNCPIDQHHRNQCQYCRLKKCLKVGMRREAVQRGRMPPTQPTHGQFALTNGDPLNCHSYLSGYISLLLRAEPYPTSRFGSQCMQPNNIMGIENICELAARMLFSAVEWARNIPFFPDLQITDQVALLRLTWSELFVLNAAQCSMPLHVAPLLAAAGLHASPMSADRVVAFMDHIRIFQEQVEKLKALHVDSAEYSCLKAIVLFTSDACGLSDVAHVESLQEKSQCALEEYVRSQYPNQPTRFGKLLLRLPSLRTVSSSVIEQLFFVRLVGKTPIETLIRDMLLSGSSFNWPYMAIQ
H9c2 protect = modulators protecting cardiomyocytes from myocardial damage | H9c2 cardiomyocytes, H2O2 injury protection, ATPLite, 2 h | protection from H2O2 cell death, % at 20 µM | 360,000 compounds, 0.63% hits | AID 588492;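 active = compounds giving at least 50% protection of heart cells from peroxide-induced death in the single-dose screen, raw or plate-pattern-corrected value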;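 note: 0% = DMSO wells with peroxide and 100% = DMSO wells without peroxide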
Gli-Sufu antag = blocks Gli-Sufu signaling in a luciferase reporter; Sufu-KO-LIGHT fibroblasts, Gli luciferase reporter luminescence; inhibition, % at 5 µM; 340,000 compounds, 0.74% hits;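 active = inhibition above about 55%, limit read from the data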;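 note: 0% = DMSO-treated cells and 100% = wells with medium but no cells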
GalR3 antagonist = blocks the human galanin receptor 3 | 360,000 compounds, 0.44% hits | HEK293 GalR3-CNG cAMP membrane potential fluorescence; galR3 body fused to GalR1 C-terminus | inhibition, % at 3 µM;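 active = inhibition above the screen-wide average plus 3 SD, cut at about 13% in these data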;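 note: forskolin and galanin both at EC90 stimulate the cells; cAMP rise reported by CNG channel membrane potential dye signal; 0% = forskolin plus galanin with DMSO and 100% = forskolin alone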
Target sequence (O60755 1-299 limits assumed): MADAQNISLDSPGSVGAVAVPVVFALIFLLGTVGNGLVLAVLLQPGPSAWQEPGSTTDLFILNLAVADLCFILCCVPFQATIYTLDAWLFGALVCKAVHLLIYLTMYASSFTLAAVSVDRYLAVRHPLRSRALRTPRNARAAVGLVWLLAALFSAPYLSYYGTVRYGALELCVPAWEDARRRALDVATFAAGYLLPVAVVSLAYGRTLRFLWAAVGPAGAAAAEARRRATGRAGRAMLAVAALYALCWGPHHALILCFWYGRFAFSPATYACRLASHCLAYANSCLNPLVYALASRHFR
GAA850 FXN act = frataxin GAA850 promoter activation; HEK293 lucGAA850 FXN promoter luciferase reporter, 24 h; percent of 10 µM SAHA response; activation, % at 6 µM; 360,000 compounds, 0.56% hits;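 active = activation above the average of all compounds screened plus 3 SD, cutoff fixed separately per campaign, cut at about 7.5% in these data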;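 note: 0% = DMSO wells and 100% = 10 µM SAHA wells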
Gli-Sufu confirm = Gli-SUFU antagonism confirmation, single concentration | shares compounds with Gli-Sufu antag | Sufu-KO-LIGHT cells, Gli luciferase reporter, luminescence | inhibition, % at 5 µM | 2,500 compounds, 40% hits | AID 602428;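 active = mean inhibition at 5 µM reaching about 45%, limit read from the data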;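 note: plate controls were DMSO-treated cells for no effect and wells lacking cells for full effect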
SufuKO cytotox = cytotoxic in Gli-SUFU antagonist counter-screen. AID 651994. Sufu-KO-LIGHT cells cytotoxicity, ATP luminescence. shares compounds with Gli-Sufu antag. cytotoxicity, % at 5 µM. 2,500 compounds, 32% hits;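 active = mean cytotoxicity at 5 µM above about 25%, limit read from the data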;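 note: cells exposed to compound overnight for roughly 16 to 18 hours; plate controls were DMSO wells with cells for no effect and medium without cells for full effect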
Wnt3a cs = Wnt3a reporter inhibition counter-screen; 2,500 compounds, 20% hits; AID 651995; Wnt-LIGHT cells, Wnt3a-driven luciferase reporter, luminescence; shares compounds with Gli-Sufu antag; inhibition, % at 6.25 µM;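 active = mean inhibition above about 25%, limit read from the data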
GalR3 antag conf = GalR3 (human) antagonism, confirmation; 1,600 compounds, 59% hits; inhibition, % at 3 µM; AID 652245; HEK293 GalR3 CNG cAMP biosensor, membrane potential fluorescence; galR3 fused to GalR1 carboxy tail; challenged with forskolin and galanin at EC90; shares compounds with GalR3 antagonist;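 active = inhibition above the primary screen's cutoff, the mean inhibition of all screened compounds plus 3 SD, cut at about 13% in these data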;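 note: 0% = forskolin plus galanin and 100% = forskolin alone with DMSO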
HEK-CNG parental = parental cell agonism counter-screen for GalR3 antagonists. shares compounds with GalR3 antagonist. HEK293-CNG parental cells, cAMP membrane potential fluorescence; normalised: DMSO wells 0%, forskolin wells 100%. activation, % at 3 µM. 1,600 compounds, 10% hits. AID 652268; in the data active = activation above about 1.3%
Gal4-VP16 ctr = inhibits VP16 reporter, flagging COUP-TFII antagonist hits | shares compounds with COUP-TFII inh | HEK293 Gal4-VP16 luciferase reporter, luminescence | inhibition, % at 8.5 µM | 2,500 compounds, 25% hits; in the data active = inhibition above about 13%
NR2F2 inh conf = COUP-TFII (NR2F2) inhibition, confirmation assay; shares compounds with COUP-TFII inh; HEK293 NGFI-A luciferase reporter, luminescence; inhibition, % at 8.5 µM; 2,500 compounds, 45% hits; AID 687008;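 active = mean inhibition over three repeats above a set limit taken from the earlier primary screen, cut at about 38% in these data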;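 note: 100% = cells given the luciferase reporter alone without the COUP-TF2 vector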
An asterisk follows results filed as active; . = no result given. Only some compounds are listed: those with a hit (about 3.4% of all), similar ones and a draw of the others.

SMILES	SMARCA2 activ	COUP-TFII inh	H9c2 protect	Gli-Sufu antag	GalR3 antagonist	GAA850 FXN act	Gli-Sufu confirm	SufuKO cytotox	Wnt3a cs	Gal4-VP16 ctr	NR2F2 inh conf	others
COCCC1CCCCN1C(=O)c1cc(COc2ccc(-n3cncn3)cc2)on1 (centres undefined)	-3.8	43.5*	-19.1	58.1*	-4.1	0.7	67.5*	23.1	39.9*	1.0	41.5*
COCC1CCCCN1C(=O)c1cc(COc2ccc3ncccc3c2)on1 (centres undefined)	-5.1	44.1*	-13.8	71.8*	24.6*	-5.0	59.3*	21.6	33.7*	6.3	57.2*	GalR3 antag conf=93.1*;HEK-CNG parental=-0.5
O=C(c1cc(COc2cccc(C(F)(F)F)c2)on1)N1CCC(c2ccncc2)CC1	-3.6	45.6*	-12.9	50.5	-7.1	-0.2	61.5*	37.4*	-77.2	-15.9	35.9
CC(C)(C)c1ccc(-n2ncc3c2CCCC3NC(=O)C2(C(N)=O)CC2)cc1 (centres undefined)	-5.0	65.3*	-15.7	76.3*	91.8*	-2.1	65.0*	30.0*	-10.3	-8.2	59.9*	GalR3 antag conf=113.9*;HEK-CNG parental=0.0
CCC1CCCCN1C(=O)c1cc(COc2ccc3ncccc3c2)on1 (centres undefined)	-4.3	72.4*	-23.1	72.0*	71.3*	-3.2	71.9*	34.9*	16.8	6.2	65.6*	GalR3 antag conf=112.1*;HEK-CNG parental=-0.1
CCN(CC)C(=N)N1c2ccccc2CCC1C (centres undefined)	-2.0	9.4	1.8	11.4	-0.4	-0.1	.	.	.	.	.
NS(=O)(=O)c1ccc(CCNc2ncnc3sccc23)cc1	-8.5	52.8*	-14.1	59.6*	3.5	-0.9	54.9*	30.7*	28.2*	-7.7	36.8
COc1ccc(CCNc2ncnc3sccc23)cc1OC	-6.7	74.4*	-20.7	75.0*	73.0*	-5.8	79.7*	43.1*	41.3*	10.4	76.9*	GalR3 antag conf=129.1*;HEK-CNG parental=-0.2
COc1ccc(/C=C/C2=CCN(Cc3ccc(OC)cc3)CC2)cc1	-6.3	-10.8	-9.7	50.4	-11.6	0.0	17.7	10.6	-48.1	.	.
c1ccc(CCNc2ncnc3ccccc23)cc1	0.7	56.8*	-8.7	55.2*	93.4*	-3.9	57.6*	28.8*	24.4	-148.7	29.0
COc1ccc(C(=O)OCC(=O)Nc2ccc3c(c2)OCO3)cc1S(=O)(=O)N1CCOCC1	3.0	14.7	4.9	-0.8	-3.7	-0.6	.	.	.	.	.
Nc1ccc(-c2cc3ccccc3oc2=O)cc1	-10.1	87.8*	-5.0	61.5*	-10.6	-12.4	71.7*	9.4	103.0*	81.3*	79.6*
CC(CCCC(C)(C)O)NC(=O)c1cc(COc2ccc3ncccc3c2)on1 (centres undefined)	-5.0	59.8*	-17.0	51.0	14.8*	-2.6	56.3*	21.8	31.1*	10.3	48.5*	GalR3 antag conf=50.2*;HEK-CNG parental=-0.1
COC(=O)Cc1ccc(NC(=O)c2ccc(C(C)(C)C)cc2)cc1	-10.6	94.7*	-23.2	72.2*	10.6	-12.5	76.8*	45.5*	102.3*	83.1*	93.5*
Cc1cc(N2CCN(c3nc4ccccc4s3)CC2)n2ncnc2n1	-6.5	67.7*	-17.0	71.2*	23.9*	-1.2	66.1*	38.5*	-18.8	-6.8	71.3*	GalR3 antag conf=37.0*;HEK-CNG parental=-0.1
COc1ccc2nc(C)cc(N3CCC(C(N)=O)CC3)c2c1	5.3	-5.5	-4.3	-1.1	-3.5	-2.2	.	.	.	.	.
COC(=O)c1ccc2nc(-c3ccc(C#N)cc3)c(Cc3cccc(Cl)c3)n2c1	-0.4	7.4	.	.	-2.4	.	.	.	.	.	.
Cc1ccnc(NC(=O)CCC(=O)N(CC(=O)NCc2ccc(F)cc2)c2ccc(F)cc2)c1	-2.3	1.5	3.1	-25.3	-7.1	-1.8	.	.	.	.	.
CCN(CC)CCN(C(=O)c1cc2ccccc2cc1OC)c1nc2ccc(F)cc2s1	-0.6	-4.2	7.3	51.0	-5.9	2.7	28.1	-1.6	-34.6	.	.
Cc1nn(-c2ccccc2)c(Cl)c1C(=O)Nc1nnc(C2CCCCC2)s1	0.0	21.3	-3.1	-2.1	-3.8	-2.2	.	.	.	.	.
CCN(CC)C(=O)c1oc2ccc(S(=O)(=O)N3CC(C)CC(C)C3)cc2c1C (centres undefined)	-4.8	51.2*	-20.3	63.0*	-9.3	-2.5	62.3*	22.9	43.8*	1.3	48.6*
COc1ccccc1OCC(O)Cn1c(=N)n(Cc2ccccc2)c2ccccc21 (centres undefined)	-0.2	13.3	-19.2	37.0	-9.6	-10.8	.	.	.	.	.
CC(C)=CCC[C@@]1(C(=O)O)[C@H]2CC=C(CO)[C@@H]1CC/C(C)=C/CC/C(C)=C/C2	-2.5	16.7	.	.	.	.	.	.	.	.	.
Cc1ccc(C)c(N2CCN(c3nc4ccccc4c(=O)n3Cc3ccccc3)CC2)c1	-1.7	-15.4	-17.2	54.9	1.5	-1.6	24.2	15.1	-6.2	.	.
Cc1ccccc1-c1nnc(SCc2ccccc2F)o1	4.5	-36.1	-14.3	-132.2	-5.3	4.1	.	.	.	.	.
SMILES	SMARCA2 activ	COUP-TFII inh	H9c2 protect	Gli-Sufu antag	GalR3 antagonist	GAA850 FXN act	Gli-Sufu confirm	SufuKO cytotox	Wnt3a cs	Gal4-VP16 ctr	NR2F2 inh conf	others
O=C(COC(=O)c1ccccc1Br)NCC1CCCO1 (centres undefined)	2.2	-13.7	7.0	-1.9	-6.9	2.2	.	.	.	.	.
CC(=O)OCC(=O)C1CCC2C3CC=C4CC(O)CCC4(C)C3CCC12C (centres undefined)	-3.8	10.7	-12.4	-5.9	0.0	1.5	.	.	.	.	.
Cc1cc(C(=O)CSc2nnc3ccccn23)c(C)n1-c1ccccc1	-9.7	40.4*	-20.6	54.3	8.4	-11.9	64.6*	40.2*	95.8*	5.4	57.3*
CCC1CCCCN1C(=O)c1c(-c2ccccc2)noc1C (centres undefined)	1.7	18.9	-0.1	-0.8	-1.2	1.0	.	.	.	.	.
CCN1CCS/C1=C\C=C\C1=[N+](CC)CCS1	-8.4	68.1*	-24.9	80.7*	15.4*	-7.5	87.2*	33.5*	50.2*	11.8	63.6*
Cn1cc(S(=O)(=O)N2CCc3ccccc32)cc1C(=O)NC(C)(C)C	-2.3	59.3*	-25.4	61.2*	.	-4.3	58.1*	35.1*	13.2	4.8	45.2*
